Rows were chosen to be rich in hits. Some 19% of all compounds tested hit in one or more screens of this group.
DT40 TDP1 CPT – DT40-hTDP1 cell growth loss with CPT; chicken DT40 Tdp1-/-;hTDP1 cells + 20 nM CPT, ATP luminescence, 48 h; Potency, µM (top dose mostly 46.2 µM), without a hit: at the top dose activity change, negative = growth inhibition, hits mostly inhibitors; 420,000 tested, 12% active; note: potency is the fitted concentration of half-maximal effect; % is set by controls: 0 for no effect and ±100 for the full control effect; nearly all actives have a fitted effect of over 55% in size
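Cell growth measured by CellTiter-Glo luminescence after a minimum 48 h, 37 C compound exposure with 20 nM CPT in Tdp1-knockout DT40 cells stably expressing hTDP1, seeded 400/well; qHTS titration format.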
IL1B secr inh – inhibitors of inflammasome signaling (IL-1 beta secretion); THP-1 LPS/ATP IL-1B secretion, AlphaLISA, 16 h; stronger effect = lower value; activity change, % at 57.5 µM; 360,000 tested, 4.7% active; in the data active = activity change below about -50%; inconclusive = mostly about -30% to -49%; note: % is set by controls: 0 for no effect and ±100 for the full control effect
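THP-1 cells pretreated 1 hr with compounds (up to 57.5 uM final), then stimulated with LPS (250 ng/mL final) plus ATP (1.25 mM final); secreted IL-1B measured by AlphaLISA after 16 hr, decreased signal indicating inhibition.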
HepG2 viability – HepG2 cytotoxicity, counter-screen for TGF-b inhibitors; HepG2 CAGA-GFP viability, ATP luminescence, 18 h; Potency, µM (highest dose often 46.1 µM), for the others: at the highest dose activity change, negative = cytotoxicity, usual class: cytotoxic; 410,000 tested, 0.76% active; note: potency is the fitted concentration of half-maximal effect
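CellTiter-Glo luminescence gave cytotoxicity after 18 hours at 37 degrees C. The cells were HepG2 CAGA-GFP in 1% FBS DMEM, stimulated with 500 pg/mL TGF-beta after compound addition. %Activity was normalised to no-cell wells (complete cell-killing) and DMSO (no toxicity), and curves were fitted and classified.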
TGFb SMAD3 inh – TGF-b pathway inhibition | AID 588855 | 410,000 tested, 1.2% active | Potency, µM (doses to about 46.1 µM), without a hit: at the top dose activity, negative = inhibition, usual class: inhibitors | HepG2 CAGA-GFP TGF-b/SMAD3 reporter, GFP fluorescence, 18 h; TGF-beta stimulated, 500 pg/mL final; note: potency is the fitted concentration of half-maximal effect; % is set by controls: 0 for no effect and ±100 for the full control effect; nearly all actives have a fitted effect of over 65% in size
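Cell-based qHTS in HEPG2 carrying a CAGA-GFP Smad reporter; compounds added before 500 pg/mL final TGF-beta, 18 h incubation at 37 degrees C, GFP fluorescence quantified per cell by imaging cytometry.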
TDP1 inh – blocks human tyrosyl-DNA phosphodiesterase 1 | recombinant TDP1, AlphaScreen DNA substrate cleavage | AID 485290 | Potency, µM (top dose mostly 130 µM), for inactives: top-dose activity change, negative = inhibition, usual class: inhibitors | 350,000 tested, 0.28% active; note: potency is the fitted concentration of half-maximal effect; % is set by controls: 0 for no effect and ±100 for the full control effect; nearly all actives have a fitted effect of over 40% in size
Target sequence (Q9NUW8 whole entry, looked up): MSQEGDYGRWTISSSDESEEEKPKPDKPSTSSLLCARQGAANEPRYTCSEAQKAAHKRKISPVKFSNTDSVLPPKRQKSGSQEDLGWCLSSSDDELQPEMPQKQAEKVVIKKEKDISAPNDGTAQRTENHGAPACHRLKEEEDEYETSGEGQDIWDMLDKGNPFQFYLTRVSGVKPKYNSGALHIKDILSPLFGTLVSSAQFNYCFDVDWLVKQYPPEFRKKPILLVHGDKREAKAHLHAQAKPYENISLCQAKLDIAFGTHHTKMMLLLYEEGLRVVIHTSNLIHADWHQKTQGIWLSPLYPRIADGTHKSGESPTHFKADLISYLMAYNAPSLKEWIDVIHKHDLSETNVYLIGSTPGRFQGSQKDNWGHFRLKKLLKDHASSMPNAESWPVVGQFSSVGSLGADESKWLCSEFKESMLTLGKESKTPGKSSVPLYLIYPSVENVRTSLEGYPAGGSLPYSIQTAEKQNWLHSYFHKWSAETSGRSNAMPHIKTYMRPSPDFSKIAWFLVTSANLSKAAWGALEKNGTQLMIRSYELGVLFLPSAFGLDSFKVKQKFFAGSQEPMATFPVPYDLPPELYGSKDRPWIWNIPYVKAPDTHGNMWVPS
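AlphaScreen read-out: signal falls as enzyme removes the 3' tyrosine-FITC from a 5'-biotinylated DNA oligo (15 nM, 5 min, RT). Enzyme was E. coli-made recombinant Tdp1 at 1 nM, exposed to compound for 15 min beforehand; beads 10 ug/ml, 10 min.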
DT40 TDP1 no CPT – qHTS for Inhibitors of human tyrosyl-DNA phosphodiesterase 1 (TDP1): qHTS in cells in absence of CPT; DT40 Tdp1-/- hTDP1 cells, no CPT, ATP luminescence, 48 h; Potency, µM (highest dose often 46.2 µM), without a hit: top-dose activity change, negative = growth inhibition, actives largely listed as inhibitors; 420,000 tested, 15% active; note: potency is the fitted concentration of half-maximal effect; % is set by controls: 0 for no effect and ±100 for the full control effect; nearly all actives have a fitted effect of over 55% in size
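Stably hTDP1-transfected Tdp1-null chicken DT40 cells were treated with library compounds minus camptothecin and grown for at least 48 hr at 37 °C, after which cellular ATP was quantified by luminescence.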
Starred values were filed as active, the others as inactive; ? = inconclusive; . = no result shown; ! = a repeat was not active; [ ] = another dose, or the depositor's remark. Unless noted, calls come from the whole dose curve; as a rule, active = well fitted curve in the direction sought with a large enough effect; inconclusive = small, poorly fitted or top-dose-only effect, or another doubt; inactive = no such curve, though single readings can be large; an effect the other way counts as inactive or inconclusive.

SMILES	DT40 TDP1 CPT	IL1B secr inh	HepG2 viability	TGFb SMAD3 inh	TDP1 inh	DT40 TDP1 no CPT
CC[C@@]1(c2ccc(N)cc2)CCC(=O)NC1=O	.	.	.	.	10%[21 µM]	.
O=C1NC(=O)N(Cc2ccc(F)cc2)C(=O)/C1=C\c1ccc([N+](=O)[O-])s1	13µM*	-7	-42%	?	4%	8.2µM*
O=C(Nc1ccc2nc(SCC(=O)N3CCCc4ccccc43)sc2c1)c1ccccc1F	5.8µM*	.	-16%	0%	5%	5.2µM*
O=Cc1ccc(O)cc1	1%	.	10%	1%	.	-2%
COc1ccc(CNC(=O)C2CCN(c3nc(OC)nc(OC)n3)CC2)cc1	?	13	1%	1%	.	16µM*
Cn1cc(C(=O)NCc2ccccc2)c2ccccc21	?	-25	-6%	-9%	0%	-7%
O=C(c1c[nH]cc1-c1ccccc1)c1cccc2ccccc12	18µM*	-15	-30%	27%	10%	15µM*
C#CC(CC)(CC)NC(=O)Nc1ccc(OCC)cc1	-7%	30	-1%	2%	0%	-27%
COc1ccc(-n2c(/C=C/c3ccc4c(c3)OCO4)nc3ccccc3c2=O)cc1	26µM*	-8	2%	-1%	-8%	15µM*
COc1ccccc1CNCC(=O)Nc1cc(S(=O)(=O)N2CCCCC2)ccc1C	?	-60*	4%	-17%	3%	?
Cc1ccccc1NC(=NCCCN1CC1)Nc1ccccc1C	2.1µM*	?	-20%	-17%	.	5.2µM*
C[C@H]1O[C@H]1P(=O)(O)O	11%	11	5%	14%	0%	-11%
CC(=O)[C@H]1CCC2C3CC[C@H]4C[C@H](O)CC[C@]4(C)C3CC[C@@]21C (stereo partly drawn)	.	.	.	.	7%[56.1 µM]	.
N#CC(C#N)=NNc1ccc(-n2ccc(C(F)(F)F)n2)cc1	2.3µM*	-83*	-45%	3.2µM*	8%	1.6µM*
O=C(CN1CC=C(c2ccccc2)CC1)NC(=O)NCc1ccccc1	?	6	7%	11%	3%	?
O=C(NC1CCCCCC1)c1ccc[nH]c1=S	-6%	-6	2%	?	5%	-34%
COC(C)C(O)(C(=O)OC1=CCN2CC[C@H](O)[C@H]12)C(C)C (stereo partly drawn)	11µM*	.	.	.	-8%[56.1 µM]	21µM*
COc1cc(N)c(Cl)cc1C(=O)NC1CN2CCC1CC2 (stereo not drawn)	-5%	.	.	.	12%	-18%
CCNc1nc(NC(C)C)nc(NS(=O)(=O)c2ccc(Cl)cc2)n1	?	-21	-17%	9%	2%	?
O=C(Nc1nccs1)C(Cl)(Cl)Cl	-2%	-10	-7%	2%	0%	-15%
CCOc1cc(C2NCc3ccccc3-n3cccc32)ccc1OC (stereo not drawn)	-17%	?	-26%	6%	.	-27%
Cc1nc2ccc(NC(=O)C3COc4ccccc4O3)cc2s1 (stereo not drawn)	?	0	-3%	7%	-2%	?
CCCOP(=O)(c1ccc(N(C)C)cc1)C(O)c1ccc(Cl)cc1Cl (stereo not drawn)	26µM*	-79*	-14%	-23%	.	26µM*
Cc1ccc(S(=O)(=O)N2CCC(=O)N(CCOC(=O)Nc3cccc(Cl)c3)CC2)cc1	12µM*	-12	-14%	?	5%	21µM*
CC(C)n1c(O)c(C2c3cc(Cl)ccc3Oc3[nH]c(=O)n(C(C)C)c(=O)c32)c(=O)[nH]c1=O (stereo not drawn)	2.9µM*	-99*	14µM*	6.3µM*	0%	2.9µM*
SMILES	DT40 TDP1 CPT	IL1B secr inh	HepG2 viability	TGFb SMAD3 inh	TDP1 inh	DT40 TDP1 no CPT
C=C1C/C(=C/C)C(=O)O[C@@H]2CCN3CC=C(COC(=O)[C@]1(C)O)[C@@H]23	-26%	.	-1%	-10%	3%	-18%
Cc1nccc2c1[nH]c1ccc(Br)cc12	?	-19	29%	37%	.	23µM*
CC(C)[C@H](NC(=O)[C@H](CCC(=O)O)NC(=O)[C@H](Cc1ccccc1)NC(=O)[C@@H](C)NC(=O)[C@@H](N)Cc1ccc(O)cc1)C(=O)N[C@H](C(=O)NCC(N)=O)C(C)C	.	.	.	.	7%	.
COc1ccc(-n2cnc3cc(C(=O)N4CCC5(CC4)OCCO5)ccc32)cc1	8.2µM*	55	-7%	-17%	0%	2.6µM*
CCc1ccccc1NC(=O)C1CCCN(c2ncnc3onc(C)c23)C1 (stereo not drawn)	18µM*	.	4%	-15%	3%	9.2µM*
CC(=O)OC[C@]12C[C@H](OC(=O)CC(C)C)C(C)=C[C@H]1O[C@H]1[C@H](O)[C@@H](OC(C)=O)[C@@]2(C)[C@]12CO2	0.012µM*	.	.	.	2%	0.0092µM*
Cn1c(O)c(C(=Nc2ccc(F)cc2)c2ccccc2Cl)c(=O)n(C)c1=O	?	-24	-5%	15%	7%	7.3µM*
CCc1nc2ccc(Br)cc2c(=O)n1-c1ccccc1C(F)(F)F	-19%	34	-35%	-3%	.	-19%
c1ccc([Se]c2c(-c3ccccc3)[se]c3ccccc23)cc1	.	.	.	.	-7%	.
Fc1ccc(CNCCc2c[nH]c3ccccc23)cc1	?	-81*	-41%	-6%	4%	4.6µM*
Nc1c(C(=O)Nc2ccc(Cl)c(C(F)(F)F)c2)sc2nc3c(cc12)N1CCC3CC1	13µM*	.	-56%	?	-6%	13µM*
CCN(CC)S(=O)(=O)c1ccc(NN=C(C#N)C#N)cc1	?	-81*	-53%	?	0%	?
CN(C)C(=O)Oc1ccnc2cc(Cl)ccc12	7%	-73*	5%	2%	2%	?
CN1CCCCC1c1cccnc1 (stereo not drawn)	-3%	.	.	.	16%	-2%
Nc1c(C(=O)Nc2ccc(Cl)cc2)sc2nc3c(cc12)N1CCC3CC1	?	.	-40%	4%	-7%	16µM*
COC(=O)C1=C(c2ccc(-c3ccccc3)c(F)c2)C[C@@H]2CC[C@H]1N2C(=O)NCCOc1ccc(OC)cc1	15µM*	-25	4%	?	2%	15µM*
CCCCC[C@@H](/C=C/C=C\CCCCCCCC(=O)O)OO	7%[0.628 µM]	.	.	.	1%	2%[0.628 µM]
Cc1ccc(/C=C2\C(=O)NC(=S)N(c3ccc(F)cc3)C2=O)s1	2.9µM*	-108*	6%	-22%	-4%	5.8µM*
